NPSR antag = neuropeptide S receptor (human) antagonism, cAMP; Q6W5P4; CHO-NPSR cells, cAMP TR-FRET, antagonist mode; Potency, µM (series often up to 38.3 µM), for inactives: at the top dose activity change, negative = inhibition, hits mostly inhibitors; actives 1% (n = 220,000); AID 1461; note: potency is the fitted concentration of half-maximal effect; nearly all actives have a fitted effect of over 50% in size
IMPase Li inh = membrane-permeable IMPase blocker, potentiated with lithium; CHO-M1 cells, IP1 TR-FRET (IP-One), carbachol + lithium; Potency, µM (doses to about 59.4 µM), for inactives: at the highest dose activity, negative = IMPase inhibition, actives largely listed as inhibitors; actives 0.35% (n = 210,000); AID 1457;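 note: IP1 builds up when IMPase is blocked and the TR-FRET signal falls; potency is the fitted concentration of half-maximal effect; plate controls were basal vehicle for no effect and high inhibitor control for full effect; nearly all actives have a fitted effect of over 50% in size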
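CHO cells stably expressing M1 receptor (2000/well) were cultured 16–30 h, then exposed to compounds with a small lithium addition for 30 min at 37C. IP1 was measured by TR-FRET competition; AC50 from Hill fits.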
IMPase cell inh = cell-permeable inhibitors of inositol monophosphatase (IMPase); AID 901; P97697; inhibition (IP1 accumulation), % at 46.1 µM; CHO-M1 cells, IP1 accumulation, HTRF TR-FRET ratio; 120,000 tested, under 10 active; active = well fitted curve in the direction sought with a large enough effect in the signal ratio, not every such curve was filed as active; inconclusive = small, poorly fitted or top-dose-only effect, or a change in a side signal; inactive = no such curve, though single readings can be large or run the other way; the % refers to the signal ratio;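 note: cells stimulated with carbachol in lithium chloride buffer; plate controls were DMSO basal wells for no effect and reference inhibitor wells for full effect; higher means more IMPase inhibition seen as more IP1 and lower FRET ratio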
Target sequence (P97697 whole entry, looked up): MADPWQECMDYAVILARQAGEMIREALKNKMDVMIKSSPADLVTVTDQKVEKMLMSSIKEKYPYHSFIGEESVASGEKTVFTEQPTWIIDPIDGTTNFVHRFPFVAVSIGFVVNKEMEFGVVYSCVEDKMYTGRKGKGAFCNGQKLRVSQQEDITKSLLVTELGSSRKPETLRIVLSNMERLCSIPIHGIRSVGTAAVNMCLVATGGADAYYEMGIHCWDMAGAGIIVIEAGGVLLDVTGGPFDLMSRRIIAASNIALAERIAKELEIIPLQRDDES
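Elevated IP1 in lysates lowers TR-FRET signal (665/620 ratio and 620 channel reported). Cells were CHO-M1, given carbachol (50 uM as added) plus 50mM LiCl, pH 7.4, 30 min, 37C; compounds titrated up to 46 uM; AC50 by Hill equation.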
The depositor's hits bear a star; ? = inconclusive; . = not tested or not shown; [ ] = another dose, or the depositor's remark. This is one part of a sample in which hits are shown more often than they occur. Unless noted, calls come from the whole dose curve; as a rule, active = well fitted curve in the direction sought with a large enough effect; inconclusive = small, poorly fitted or top-dose-only effect, or another doubt; inactive = no such curve, though single readings can be large; an effect the other way counts as inactive or inconclusive. Unless noted, % is set by controls: 0 for no effect and ±100 for the full control effect.

SMILES	NPSR antag	IMPase Li inh	IMPase cell inh
CC1(C)OC2CC3C4CC(F)C5=CC(=O)C=CC5(C)C4C(O)CC3(C)[C@]2(C(=O)CO)O1 (some centres undefined)	.	17.4%	.
CCN1C=C(Cc2ccccc2C)C2=C(C1)C(c1ccccc1C)C(C#N)=C(N)O2 (centres undefined)	?	46.2%[38.3 µM]	6.6
CN1CCc2c(cc(O)c(O)c2Cl)[C@H](c2cccc(Cl)c2)C1	.	.	13.4
C[C@@H](C(=O)O)c1cccc(C(=O)c2ccccc2)c1	.	-1.2%	-3.1[20.6 µM]
Cc1ccccc1NC(=O)Cn1nnc(-c2ccc(N3CCOCC3)cc2)n1	-21.4%[46.1 µM]	10µM*	2.6
Cn1nccc1NS(=O)(=O)c1ccc(C(C)(C)C)cc1	1.9%	.	.
CC#C[C@]1(O)CC[C@H]2[C@@H]3CCC4=CC(=O)CCC4=C3[C@H](c3ccc(N(C)C)cc3)C[C@@]21C	.	21.6%	6.1
CCOc1cccc(-c2nnc(SCC(=O)Nc3cc(OC)cc(OC)c3)n2N)c1	-21.9%[46.1 µM]	25.1µM*	-4.5
CCOc1ccc(NC(=O)c2cc3c(=O)n(C)c4ccccc4c3n2C)cc1	-14.0%[46.1 µM]	7.94µM*	2.5
Cc1cccc(C)c1NC(=O)CSc1nc(C)c(CC(=O)c2ccc(Br)cc2)c(C)c1C#N	?	?	0.2
CCc1cc2c3c(c(=O)oc2cc1OC)CCCC3	13.0%[46.1 µM]	35.0%[38.3 µM]	6.5
O=C1c2ccccc2C(=O)C1(c1ccccc1)N1CCN(c2cccc(Cl)c2)CC1	.	.	11.2
CC(=O)[C@H]1CC[C@@H]2[C@]1(C)CC=C1[C@@]23C=C[C@]2(C[C@H](O)CC[C@@]12C)[C@H](C(=O)O)[C@@H]3C(=O)O	.	-0.8%	.
C[C@@H]1c2ccccc2Cn2cc3c(c21)C(=O)c1cccc(OP(=O)(O)OCc2ccccc2)c1C3=O	.	-4.0%	.
Cc1cccc(N(CC(=O)NC(C)c2ccccc2)S(=O)(=O)c2ccccc2)c1C (centres undefined)	.	.	-0.6
CCN1/C(=C\c2ccc3cc(C)ccc3[n+]2CC)Sc2cc(C)c(C)cc21	-25.2%	-20.3%	.
Cc1ccc(-c2ccc(/C=C3\C(=O)ON=C3c3ccccc3)o2)c([N+](=O)[O-])c1	7.94µM*	20.6%[38.3 µM]	2.5
O=C(Nc1ccccc1)c1sc2cc(C(F)(F)F)cnc2c1-c1cccs1	10µM*	23.8%[38.3 µM]	7.9
COc1cc(-c2[o+]c3cc(O)cc(O)c3cc2O)cc(O)c1O	.	2.0%	.
CCCn1c(-c2ccc(F)cc2)nc2c(N3CCN(CCn4ccnc4)CC3)nc(C)nc21	.	-7.0%	.
O=C(O)c1cc(N=Cc2ccccc2O)cc(C(=O)O)c1	.	-6.2%	.
Cc1ccc(N(NC(=O)C(O)(c2ccccc2)c2ccccc2)C(=O)CCl)cc1	2.51µM*	9.6%	.
Cc1ccc2oc(-c3cccc(NC(=S)NC(=O)/C=C/c4ccco4)c3)nc2c1	2.51µM*	-1.6%[38.3 µM]	-2.7
CCOC(=O)c1cc(-c2cc3ccccc3o2)nc2c1c(=O)[nH]c(=O)n2CCOC	?	10µM*	-8.9
CC1(C)CC(=O)c2c(oc3c(Cl)cc(NS(=O)(=O)c4ccc(Cl)cc4)cc23)C1	.	.	-1.5
SMILES	NPSR antag	IMPase Li inh	IMPase cell inh
N#Cc1cccc(-c2nc3cnc(Oc4cccc(Cl)c4)nc3n(C3CC3)c2=O)c1	.	3.5%	.
N#C/C(=C\c1cc(Br)c(O)c(Br)c1)c1nc2ccccc2c(=O)[nH]1	.	.	-3.1
COc1cccc(CNc2ccc(F)c(Cl)c2)c1O	10µM*	22.5%[38.3 µM]	3.5
COCCNC(=O)NC12CC3(C)CC(C)(CC(C)(C3)C1)C2	-16.6%	5.3%	.
FC(F)(F)C(Oc1nc(NC2CCCCC2)nc(N2CCOCC2)n1)C(F)(F)F	10µM*	3.6%[38.3 µM]	11.3
Cc1ccc(S(=O)(=O)NCC(=O)OCC(=O)c2cccs2)cc1	2.0%[46.1 µM]	1.4%[38.3 µM]	-0.4
COc1ccc(C(CC(=O)O)NC(=O)c2cccs2)cc1 (centres undefined)	-7.1%[46.1 µM]	16.3%[38.3 µM]	-6.6
Cc1nc2cnc(N3CCN(C)CC3)nc2n(-c2ccccc2)c1=O	.	14.9%	.
O=C(c1ccco1)N1CCC2(CCCN(c3ccccn3)C2)CC1	.	24.4%	.
COc1ccc2cc(CN(CC3COCCO3)S(=O)(=O)c3ccc(Cl)cc3)c(=O)[nH]c2c1 (centres undefined)	?	7.08µM*	7.6
FC(F)(F)c1cnc(Sc2nnc(-c3cccs3)n2CC2CCCO2)c(Cl)c1 (centres undefined)	-20.2%[46.1 µM]	27.2%[38.3 µM]	-2.7
Cc1ccc(C)c(NC(=S)NC(NC(=O)Cc2cccc3ccccc23)C(Cl)(Cl)Cl)c1 (centres undefined)	7.94µM*	39.1%[38.3 µM]	-2.1

From PubChem BioAssay
